Screens (PubChem)
Only some compounds are listed: those with a hit (about 6.6% of all), similar ones and a draw of the others.
KB-V1 MDR tox = qHTS assay for MDR1-selective chemotherapeutics: Primary screen using the drug-selected MDR subline cells KB-V1. KB-V1 MDR cells viability, CellTiter-Glo, 72 h. Potency, µM (doses to about 46.1 µM), hits mostly cytotoxic. 400,000 tested, 3.4% active. AID 1347076, 2019; note: nearly all actives have a fitted effect of over 60% in size
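Readout: CellTiter-Glo luminescence, 10 min after addition. Cells: KB-V1 MDR subline, 72 h at 37 degrees C with compound. Analysis: corrected, normalized data fitted to concentration-effect curves.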
KB-3-1 cytotox = qHTS assay for MDR1-selective chemotherapeutics: Primary screen using the parental adenocarcinoma cell KB-3-1. KB-3-1 viability, CellTiter-Glo ATP luminescence, 72 h. Potency, µM (series often up to 46.1 µM), hits mostly cytotoxic. 400,000 tested, 1.4% active; note: nearly all actives have a fitted effect of over 60% in size
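Using CellTiter-Glo luminescence, growth of non-resistant KB-3-1 adenocarcinoma cells is assessed 72 h after pin-tool compound addition at 37 °C. Normalized responses across the concentration series yield fitted curves.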
MCF10A rerep = A quantitative high throughput screen for small molecules that induce DNA re-replication in MCF 10a normal breast cells; 350,000 tested, 2.9% active; MCF 10A DNA re-replication, Hoechst nuclear intensity, 48 h; AID 624296, 2012; Potency, µM (doses to about 46.1 µM), most hits filed as activators; note: nearly all actives have a fitted effect of over 50% in size
SW480 rerep = A quantitative high throughput screen for small molecules that induce DNA re-replication in SW480 colon adenocarcinoma cells; Potency, µM (top dose mostly 46.1 µM), usual class: activators; SW480 DNA re-replication, Hoechst DNA content imaging, 48 h; 340,000 tested, 1.8% active; note: nearly all actives have a fitted effect of over 55% in size
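Cells (250 per well) received 23 nL compound or DMSO by pin tool and were kept 48 hr at 37 C, 5% CO2. Nuclei were then stained with Hoechst for 40 min and scanned for DNA content.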
PTAP TSG101 blk = qHTS Assay for Iinhibitors of HIV-1 Budding by Blocking the Interaction of PTAP/TSG101. Potency, µM (doses to about 115 µM), actives largely listed as inhibitors. Fluorescence polarization, FITC-PTAP peptide / Tsg101 binding. 340,000 tested, under 10 active; active = well fitted inhibition curve with a large enough effect in the main read-out, with a control signal flat, not every such curve was filed as active; inconclusive = small, poorly fitted or top-dose-only effect, or effect the other way, or a change in a side signal; inactive = no such curve, though single readings can be large or run the other way
Target sequence (Q99816 whole entry, looked up): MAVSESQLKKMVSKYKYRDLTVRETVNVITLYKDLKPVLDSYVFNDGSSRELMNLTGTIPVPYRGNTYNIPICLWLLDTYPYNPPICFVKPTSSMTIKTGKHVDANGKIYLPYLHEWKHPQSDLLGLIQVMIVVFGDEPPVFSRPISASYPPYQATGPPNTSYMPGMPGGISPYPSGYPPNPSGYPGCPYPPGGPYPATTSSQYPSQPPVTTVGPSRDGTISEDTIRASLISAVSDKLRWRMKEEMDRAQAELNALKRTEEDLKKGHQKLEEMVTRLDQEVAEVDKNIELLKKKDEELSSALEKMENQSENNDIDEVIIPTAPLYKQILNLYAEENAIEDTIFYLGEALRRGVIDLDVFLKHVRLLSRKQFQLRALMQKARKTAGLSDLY
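Fluorescence anisotropy tracks displacement of a FITC-tagged PTAP peptide (50 nM) from the Tsg101 binding domain (10 uM), following a 20 min room-temperature incubation at pH 7.5.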
RGS4 inh = Inhibitors of Regulator of G Protein Signaling (RGS) 4: qHTS; Potency, µM (series often up to 114 µM), usual class: inhibitors; 390,000 tested, 0.039% active; Regulator of G-protein signaling 4 (Homo sapiens), P49798; AID 504845, 2011; Transcreener GDP fluorescence polarization, RGS4-accelerated GTP hydrolysis; note: nearly all actives have a fitted effect of over 75% in size
Target sequence (P49798 whole entry, looked up): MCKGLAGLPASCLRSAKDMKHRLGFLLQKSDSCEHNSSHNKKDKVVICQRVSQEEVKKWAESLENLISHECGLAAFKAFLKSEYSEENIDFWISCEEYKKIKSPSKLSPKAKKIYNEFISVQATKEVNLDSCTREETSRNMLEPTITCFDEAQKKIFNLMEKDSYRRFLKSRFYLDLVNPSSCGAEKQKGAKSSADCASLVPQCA
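MLSMR compounds (23 nl, pin-transferred) preincubated 10 min at room temperature with a 500nM (2x) first reagent, then RGS4 at 900nM (2x) plus Transcreener GDP mix added; fluorescence polarization (620/688 nm) read before and after 90 min at 30 °C.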
A number is an active result; . = inactive; ? = inconclusive; / = no result given. Unless noted, calls come from the whole dose curve; as a rule, active = well fitted curve in the direction sought with a large enough effect; inconclusive = small, poorly fitted or top-dose-only effect, or another doubt; inactive = no such curve, though single readings can be large; an effect the other way counts as inactive or inconclusive.

SMILES | KB-V1 MDR tox | KB-3-1 cytotox | MCF10A rerep | SW480 rerep | PTAP TSG101 blk | RGS4 inh
O=P(c1ccccc1)(c1ccccc1)N(c1ccccc1)c1ccccc1 | . | . | . | . | . | ?
CN1CC[C@@H]2CN3CCc4cccc(c43)[C@H]2C1 | / | / | / | / | / | .
O=C1OC(c2ccc(O)c(S(=O)(=O)O)c2)(c2ccc(O)c(S(=O)(=O)O)c2)c2c(Br)c(Br)c(Br)c(Br)c21 | / | / | . | . | / | /
CN(C)CCN=Cc1c(O)n(CCC2=CCCCC2)c(=O)[nH]c1=O | . | . | . | . | . | .
O=C1C[C@@H]2OCC=C3CN4CC[C@]56c7ccccc7N1[C@@H]5[C@@H]2[C@H]3C[C@H]46 (tested in a mixture with another compound) | / | / | / | . | / | /
Oc1ccc2c3c1O[C@H]1[C@@H](O)CC[C@@]4(O)C(C2)N(CC2CCC2)CCC314 (some centres not stated) | / | / | . | . | / | /
CC(C)CCC(=O)OC1CCC2C3CCC4=CC(=O)CC[C@]4(C)C3CC[C@]12C (some centres not stated) | / | / | ? | . | / | /
C[C@@H]1CC2C3CC=C4C[C@@H](O)CC[C@]4(C)C3CC[C@]2(C)[C@H]1O (some centres not stated) | ? | ? | . | . | . | .
O=[N+]([O-])c1cccc(CN2CC=C(c3ccc(F)cc3)CC2)c1 | . | 9.2µM | . | . | . | .
CC1OC(=O)C(C(C)C)NC(=O)C(C(C)C)OC(=O)C(C(C)C)NC(=O)C(C)OC(=O)C(C(C)C)NC(=O)C(C(C)C)OC(=O)C(C(C)C)NC(=O)C(C)OC(=O)C(C(C)C)NC(=O)C(C(C)C)OC(=O)C(C(C)C)NC1=O (configuration not stated) | / | / | / | / | / | .
C[N+]1=C(/C=C/Nc2ccccc2)C(C)(C)c2ccccc21 | 21µM | ? | . | . | . | .
C[C@]12CC[C@H](N)CC1=CCC1C2CC[C@@]2(C)C1CC[C@@H]2O (some centres not stated) | . | . | ? | 18µM | . | .
COc1cc([C@@H]2c3cc4c(c(O)c3C[C@H]3COC(=O)[C@@H]32)OCO4)cc(OC)c1OC | 4.1µM | 0.52µM | / | / | / | .
O=[N+]([O-])c1ccc(Cl)c([N+](=O)[O-])c1 | 16µM | ? | ? | ? | . | .
CCCCCCCCc1ccc(O)cc1 | . | ? | . | . | . | .
CCC(=O)OC1CCC2C3CCC4CC(=O)C=CC4(C)C3CCC12C (configuration not stated) | 5.8µM | 10µM | ? | ? | . | .
O=C(Nc1ccc(Cl)c(C(F)(F)F)c1)NC1CC2CCCC(C1)N2Cc1ccccc1 (configuration not stated) | ? | ? | ? | ? | . | .
CC(C)CNC(=O)c1c(N)n(Cc2ccc3c(c2)OCO3)c2nc3ccccc3nc12 | ? | ? | ? | 2.59µM | . | .
FC(F)(F)c1ccc2c(c1)ncn2C1CCN(Cc2nnnn2C2CCCCC2)CC1 | 7.3µM | ? | . | . | . | .
CC1(C)C[C@H]2C=C(C=O)[C@]3(C=O)C[C@]3(C)[C@H]2C1 | . | ? | 2.1µM | 9.2µM | . | .
CC(C)N1CCN(Cc2cccc([N+](=O)[O-])c2)CC1 | . | . | . | 1.84µM | . | .
CSCc1nnc2n1-c1ccc(Cl)cc1C(c1ccccc1)=NC2 | 16.4µM | ? | . | . | . | .
CC(C)N(CC[C@@](C(N)=O)(c1ccccc1)c1ccccn1)C(C)C | / | / | . | . | / | /
CCCCc1nc2ccccc2c(=O)n1-c1ccc(Cl)cc1[N+](=O)[O-] | 4.1µM | . | . | . | . | .
CC(C)n1c(/C=C/[C@H](O)C[C@H](O)CC(=O)O)c(-c2ccc(F)cc2)c2ccccc21 | ? | ? | . | ? | . | .
SMILES | KB-V1 MDR tox | KB-3-1 cytotox | MCF10A rerep | SW480 rerep | PTAP TSG101 blk | RGS4 inh
CCNC(=O)CCSc1nc2cc(Cl)ccc2o1 | . | . | . | ? | . | .
O=C(/C=C/c1ccc2c(c1)OCO2)c1c(O)n(CCC2=CCCCC2)c(=O)[nH]c1=O | 7.31µM | ? | 1.84µM | . | . | .
Cc1ccc(Cl)cc1NC(=O)N(Cc1ccc2c(c1)OCO2)C1CCN(Cc2ccccc2)CC1 | ? | . | / | / | / | .
COc1cc([C@@H]2c3cc4c(cc3[C@H](OC(C)=O)[C@H]3COC(=O)[C@@H]23)OCO4)cc(OC)c1OC | ? | 0.65µM | / | / | / | .
CC(C)[C@@]1(NC(=O)[C@@H]2C[C@H]3c4cccc5[nH]cc(c45)C[C@@H]3N(C)C2)O[C@@]2(O)[C@H]3CCCN3C(=O)[C@H](Cc3ccccc3)N2C1=O | / | / | / | / | / | .
Cc1cc(Br)c(NC(=O)CN2CC=C(c3ccccc3)CC2)c(Br)c1 | . | . | ? | ? | . | .
COc1cc(/C=C/c2nc3ccccc3c(=O)n2-c2ccc(O)cc2)ccc1O | ? | ? | 21µM | ? | . | .
O=c1[nH]c2ccccc2n1C1CCN(C(CCc2ccccc2)c2nnnn2Cc2ccccc2)CC1 (configuration not stated) | 6.5µM | ? | / | / | / | /
O/N=C/c1c[nH]c2ccccc12 | . | . | . | . | . | .
CN(C(=O)Oc1ccc(Cl)c2cccnc12)c1ccccc1 | 18µM | . | . | . | . | .
O=[N+]([O-])c1ccc2c(c1)C(c1ccccc1)=NCCN2 | ? | . | . | . | . | .
COC1/C=C/C=C(\C)Cc2cc(O)c(Cl)c(c2)N(C)C(=O)CC(OC(=O)C(C)C)C2(C)OC2C(C)C2CC1(O)NC(=O)O2 (configuration not stated) | 0.73µM | ? | ? | ? | . | .
CSCCC(c1nnnn1C1CCCC1)N1CCC(n2c(=O)[nH]c3ccccc32)CC1 (configuration not stated) | 23µM | . | / | / | / | /
